The panel holds about 83,000 compounds, 20% with a hit somewhere; the sample as a whole holds those more often.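 Compound tested at a single concentration for 48 hours in 96-well plates; a percent growth value below 10 was scored as active.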 A number with no mark means an inactive call. The source made the active and inactive calls.
Assays:
Assay in all cases: NCI-60 one-dose screen, 48 h (100 = growth as untreated, 0 = no growth, -100 = all killed)
Conditions in all cases: 10 µM unless noted
DU-145 prostate = test system: DU-145 prostate
K-562 leukemia = test system: K-562 leukemia
MALME-3M melanoma = test system: MALME-3M melanoma
MDA-MB-231 breast = test system: MDA-MB-231 breast
RXF 393 renal = test system: RXF 393 renal
SF-268 CNS = test system: SF-268 CNS
SF-295 CNS = test system: SF-295 CNS
SF-539 CNS = test system: SF-539 CNS
UACC-257 melanoma = test system: UACC-257 melanoma
M14 melanoma = test system: M14 melanoma
HCT-15 colon = test system: HCT-15 colon
HT29 colon = test system: HT29 colon
SNB-75 CNS = test system: SNB-75 CNS
SNB-19 CNS = test system: SNB-19 CNS
U251 CNS = test system: U251 CNS
PC-3 prostate = test system: PC-3 prostate
SK-MEL-5 melanoma = test system: SK-MEL-5 melanoma
UACC-62 melanoma = test system: UACC-62 melanoma
LOX IMVI melanoma = test system: LOX IMVI melanoma
SK-MEL-28 melanoma = test system: SK-MEL-28 melanoma

Row | SMILES | growth (DU-145 prostate) | growth (K-562 leukemia) | growth (MALME-3M melanoma) | growth (MDA-MB-231 breast) | growth (RXF 393 renal) | growth (SF-268 CNS) | growth (SF-295 CNS) | growth (SF-539 CNS) | growth (UACC-257 melanoma) | growth (M14 melanoma) | growth (HCT-15 colon) | growth (HT29 colon) | growth (SNB-75 CNS) | growth (SNB-19 CNS) | growth (U251 CNS) | growth (PC-3 prostate) | growth (SK-MEL-5 melanoma) | growth (UACC-62 melanoma) | growth (LOX IMVI melanoma) | growth (SK-MEL-28 melanoma)
1 | O=C(Nc1ccc2c(ccn2Cc2ccccn2)c1)c1ccnnc1 | 89.1% | 99.6% | 103% | 71.1% | 59.3% | 81.9% | 94.7% | 97.7% | 106% | 99.7% | 111% | 103% | 56% | 102% | 108% | 91.4% | 98.9% | 86.3% | 101% | 108%
2 | O=C(Nc1ccc2c(ccn2Cc2ccccn2)c1)c1cnccn1 | 95.6% | 107% | 106% | 86.7% | 47.8% | 84.1% | 97.5% | 96.4% | 102% | 106% | 112% | 109% | 57.9% | 102% | 105% | 101% | 97.5% | 89.6% | 98.3% | 111%
3 | CC1=N[C@@H]2CN(C(=O)OC(C)(C)C)C[C@@H]2n2c1cc1ccccc1c2=O | 111% | 97.8% | 107% | 96.1% | 110% | 99.5% | 108% | 99.3% | 108% | 97.7% | 104% | 106% | 91.7% | 105% | 106% | 92% | 99.1% | 97.9% | 98.2% | 115%
4 | CNCc1cccc2c1OCCCCCCC(C)(O)CC(C)(C)S(=O)(=O)c1ccc(cc1)-c1cnc(N)c(n1)C(=O)N2 (stereo unspecified) | 9.36% (active) | -29.3% (active) | -58.7% (active) | -6.41% (active) | -90.7% (active) | 13.2% | 10.9% | -72% (active) | 18.1% | -88.9% (active) | -20.6% (active) | -8.67% (active) | 84% | 33% | -70.9% (active) | 16% | – | 1.85% (active) | -59.4% (active) | 13.5%
5 | Nc1nc(-c2cccc([N+](=O)[O-])c2)c(N=Nc2ccc(Br)cc2)s1 | -41.2% (active) | 16.6% | -62% (active) | -46.6% (active) | -92.3% (active) | 26.2% | -65.4% (active) | -98% (active) | 0.3% (active) | -75.4% (active) | 0.133% (active) | 30.1% | -27.9% (active) | 29.9% | -89.3% (active) | 2.83% (active) | -38.5% (active) | -37.8% (active) | – | 4.69% (active)
6 | Fc1ccc(-c2cc3nc(C(Cl)Cl)nc(-c4ccc(F)cc4)n3n2)cc1 | -18.4% (active) | 14.3% | 9.81% (active) | 5.31% (active) | -58.1% (active) | 23.2% | 8.01% (active) | 21.3% | 20.5% | -4.2% (active) | 8.52% (active) | -6.96% (active) | -11.6% (active) | 1.89% (active) | -39.8% (active) | 16.8% | 76.5% | 44% | – | -5.14% (active)
7 | COc1ccc(/C=C/C(=O)c2cc(S(N)(=O)=O)c(OC)cc2OC)cc1 | 17.3% | 26.1% | 98% | 64.6% | 40.1% | 80.7% | 93.2% | 76.4% | 87.9% | 84.3% | 42.6% | 102% | 71.4% | 81% | 68.7% | 42.9% | – | 76.8% | 52.2% | 40.9%
8 | COc1ccc(/C=C/C(=O)c2cccc(NC(=O)CSc3nc4ccccc4c(=O)n3-c3ccccc3)c2)cc1OC | 105% | 89.9% | 107% | 97.3% | 97.7% | 94.6% | 103% | 101% | 110% | 102% | 89.5% | 112% | 86.2% | 93.4% | 101% | 97% | 99% | 89.9% | 91.5% | 115%
9 | CNC(=O)c1cc(Oc2ccc3nc(NC(=O)c4cc(N5CCOCC5)cc(C(F)(F)F)c4)sc3c2)ccn1 | 86.1% | 67.2% | 87.1% | 76.2% | -9.02% (active) | 86% | 44.6% | 91.5% | 82.4% | 77.5% | 58.9% | 62.3% | 71.6% | 92.9% | 72.3% | 46.7% | – | 72.4% | 83.5% | 81.1%
10 | Nc1nc(Nc2ccccc2SSc2ccccc2Nc2nc(N)nc(-c3ccc4ccccc4c3)n2)nc(-c2ccc3ccccc3c2)n1 | 60.7% | 69.7% | 93.1% | 60.9% | 79.5% | 74.9% | 67.7% | 99% | 112% | 95% | 66.9% | 102% | 45.9% | 92.9% | 45.7% | 45.5% | 92.3% | 85% | -70.7% (active) | 102%
11 | COc1ccc2c(c1)c(-c1cc(N)n3nc(-c4cn(C)c5ccc(OC)cc45)cc3n1)cn2C | 93.1% | -16.6% (active) | 98% | 78.4% | 128% | 109% | 98.9% | 94.9% | 110% | 111% | 29.8% | 75.6% | 98.2% | 107% | -30.9% (active) | 88.7% | 102% | 100% | 105% | 113%
12 | Cc1ccc(C(=O)NN2C(=O)/C(=C/C=C/c3ccco3)SC2=S)cc1 | 103% | 49.3% | 93.9% | 96.7% | 131% | 96.9% | 102% | 93.4% | 91% | 99.8% | 91.6% | 110% | 94.5% | 94.9% | 98.7% | 92.2% | – | 85.3% | 99.7% | 94.4%
13 | Cc1cccc2c3c(sc12)C(c1ccc(F)cc1)C(C#N)=C(/N=C/c1ccc(Cl)cc1)O3 (stereo unspecified) | 20.8% | 7.18% (active) | 63.5% | 25.6% | 2.24% (active) | 41.5% | 3.61% (active) | -13.1% (active) | 56.4% | -3.44% (active) | 3.92% (active) | -28.5% (active) | 29.5% | 26.4% | 4.91% (active) | 13.6% | 5.84% (active) | 18% | 9.59% (active) | 62.2%
14 | CCCCCCCn1cc2c(N[C@H](C)c3ccccc3)ncnc2n1 | 98.1% | 106% | 94.2% | 98.4% | 97.1% | 102% | 94.5% | 98.8% | 110% | 99.8% | 91.5% | 113% | 92.2% | 94.3% | 102% | 92.6% | 109% | 80.6% | – | 108%
15 | O=C1CCCC2=C1C(c1c[nH]c3ccc(Br)cc13)Cc1cc(Br)ccc1N2 (stereo unspecified) | 57.6% | 19.8% | 49.3% | 40% | 50.1% | 51.8% | -9.43% (active) | 28.6% | 80% | 13.1% | 26.5% | 12.2% | 39.8% | 32.6% | 31.6% | 9.76% (active) | 43% | 10.4% | – | 54.3%
16 | COc1ccccc1C(=O)Nc1cccc2c1C(=O)C(=O)C=C2 | 93.6% | 63.2% | 95.4% | 80.7% | 62.4% | 87% | 98.8% | 103% | 106% | 119% | 93.6% | 62.5% | 70% | 106% | 107% | 89.8% | 93.2% | 105% | – | 108%
